{
  "source": "PubChem BioAssay AID2546",
  "about": "(National Center for Advancing Translational Sciences (NCATS), 2010)",
  "note": "In all, about 310,000 compounds went through this assay and about 11,000 (3.5%) were called active. Roughly 8% stayed inconclusive and do not appear here. Calls come from the whole dose curve; as a rule, active = well fitted inhibition curve with a large enough effect; inconclusive = small, poorly fitted or top-dose-only effect, or effect the other way; inactive = flat fitted curve, though single readings scatter. What follows is part of a selection rich in actives, with near analogues and random picks from the rest. % is set by controls: 0 for no effect and ±100 for the full control effect; potency is the fitted concentration of half-maximal effect.",
  "data": [
    {"assay": "VP16 counterscreen qHTS for inhibitors of ROR gamma transcriptional activity;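 note: Gal4-VP16 expression switched on by copper sulfate through the metallothionein promoter; nearly all actives have a fitted effect of over 50% in size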", "conditions": "Drosophila S2 Gal4-VP16 UAS-luciferase, luminescence, 20 h; series mostly up to 53.6 µM; activity, negative = inhibition: at the top concentration", "values": [
      {"smiles": "COc1ccc(S(=O)(=O)Nc2ccc(O)c(Sc3nc4ccccc4s3)c2)cc1", "activity, negative = inhibition": "-20.8% (inactive)"},
      {"smiles": "COC(=O)Cc1ccc(NC(=S)NCc2ccccc2)cc1", "Potency": "31.6 µM (active)"},
      {"smiles": "O=C(NNS(=O)(=O)c1ccc(F)cc1)c1ccc([N+](=O)[O-])cc1Cl", "activity, negative = inhibition": "2.59% (inactive)"},
      {"smiles": "COc1ccc(CN2CN(C3CCCC3)CSC2=S)cc1", "Potency": "11.2 µM (active)"},
      {"smiles": "Cc1ccc(C(C)C)c(OCCSc2nc3ccccc3n2CC(=O)O)c1", "activity, negative = inhibition": "3.88% (inactive)"},
      {"smiles": "O=C(NC1CCCC1)C(c1c(F)cccc1Cl)N(C(=O)c1csnn1)C1CC1", "note": "(stereo not drawn)", "activity, negative = inhibition": "2.27% (inactive)"},
      {"smiles": "CC(C)c1ccc(/C=C/C(=O)NNC(=O)c2cccnc2)cc1", "activity, negative = inhibition": "-4.54% (inactive)"},
      {"smiles": "CN(C)/C=C1/C(=O)Nc2ccccc21", "activity, negative = inhibition": "16.7% (inactive)"},
      {"smiles": "CCN1CCN(C(c2cccnc2)c2cc(Cl)c3cccnc3c2O)CC1", "note": "(stereo not drawn)", "Potency": "5.01 µM (active)"},
      {"smiles": "COc1ccc(OCc2cc(C(=O)NCC3(C)COC3)no2)c(Cl)c1", "activity, negative = inhibition": "22.6% (inactive)"},
      {"smiles": "COc1ccc(C)cc1Nc1nc(-c2c(C)[nH]c3ccccc23)cs1", "activity, negative = inhibition": "-9.12% (inactive)"},
      {"smiles": "O=c1[nH]c(=S)[nH]c2[nH]c(=S)[nH]c12", "activity, negative = inhibition": "3.04% (inactive)"},
      {"smiles": "CCN(CC(=O)Nc1ccc(Cl)c(S(=O)(=O)N(C)C)c1)Cc1nc2ccccc2c(=O)[nH]1", "activity, negative = inhibition": "0.788% (inactive)"},
      {"smiles": "CC(=O)NCC(=O)NC1CCCc2c1cnn2-c1ccccc1F", "note": "(stereo not drawn)", "activity, negative = inhibition": "-5.41% (inactive)"},
      {"smiles": "O=S(=O)(NC1CCCCC1N1CCCCC1)c1ccc(Cl)cc1", "note": "(stereo not drawn)", "activity, negative = inhibition": "-10.5% (inactive)"},
      {"smiles": "Cc1cc(C)cc(NC(=O)NC2CCCCCCC2)c1", "activity, negative = inhibition": "-0.699% (inactive)"},
      {"smiles": "Clc1ccc(-c2nnc(SCc3nc4ccccc4s3)o2)cc1", "activity, negative = inhibition": "24.3% (inactive)"},
      {"smiles": "Cc1c(C(=O)NC2CCCCC2)oc2ccccc12", "activity, negative = inhibition": "12.7% (inactive)"},
      {"smiles": "CC(C)(C)NS(=O)(=O)c1ccc(NC(=O)C2CCCO2)cc1", "note": "(stereo not drawn)", "activity, negative = inhibition": "-3.37% (inactive)"},
      {"smiles": "O=S1(=O)CCO[C@H]2Cc3ccccc3[C@H]2N1Cc1ccccc1", "activity, negative = inhibition": "-5.04% (inactive)"},
      {"smiles": "CCC(=O)NCCc1nc2ccccc2n1CC", "activity, negative = inhibition": "-3.17% (inactive)"},
      {"smiles": "Cc1cc(C(=O)NCCCc2ccccc2)no1", "activity, negative = inhibition": "4.71% (inactive)"},
      {"smiles": "Cc1[nH]n(C(N)=S)c(=O)c1N=Nc1ccc(Cl)cc1Cl", "Potency": "2.82 µM (active)"},
      {"smiles": "COc1ccccc1NC(=O)c1ccc(N2CC3CC(C2)c2cccc(=O)n2C3)c(NC(=O)c2cccnc2)c1", "note": "(stereo not drawn)", "activity, negative = inhibition": "-1.12% (inactive)"},
      {"smiles": "Oc1ccc(N=Nc2nccs2)c(O)c1", "activity, negative = inhibition": "1.19% (inactive)"},
      {"smiles": "Cc1ccc(Cn2c(C)c3cnn(CC(=O)NCc4ccccn4)c(=O)c3c2C)cc1", "activity, negative = inhibition": "-20.9% (inactive)"},
      {"smiles": "O=C(O)c1ccc(/C=N/NC(=O)c2ccc(Br)cc2)cc1", "activity, negative = inhibition": "-3.08% (inactive)"},
      {"smiles": "COc1cc(/C=N/Nc2nn3cnnc3c3ccccc23)cc(OC)c1OC", "activity, negative = inhibition": "-27% (inactive)"},
      {"smiles": "CN(c1ccccc1)S(=O)(=O)c1cc(C(=O)Nc2nc3ccccc3[nH]2)ccc1Cl", "Potency": "3.16 µM (active)"},
      {"smiles": "Cc1[nH]c2ccccc2c1C(=O)CN1CC(C)CC(C)C1", "note": "(stereo not drawn)", "activity, negative = inhibition": "0.792% (inactive)"},
      {"smiles": "COC(=O)c1ccccc1NC(=O)CSc1n[nH]c(-c2ccncc2)n1", "activity, negative = inhibition": "2.2% (inactive)"},
      {"smiles": "COc1cc(/C=N/NC(=O)c2ccc(N3CCCC3=O)cc2)ccc1O", "activity, negative = inhibition": "6.95% (inactive)"},
      {"smiles": "Cc1onc(-c2c(Cl)cccc2Cl)c1C(=O)NNC(=O)c1c(-c2c(Cl)cccc2Cl)noc1C", "activity, negative = inhibition": "4.2% (inactive)"},
      {"smiles": "CCOC(=O)c1ccc(NC(=O)C2CC(=O)Nc3nc4ccccc4n32)cc1", "note": "(stereo not drawn)", "activity, negative = inhibition": "2.42% (inactive)"},
      {"smiles": "COc1ccc(C(=O)Nc2ccccc2C(=O)N2CCN(c3ccccc3)CC2)cc1", "activity, negative = inhibition": "-9.17% (inactive)"},
      {"smiles": "Cc1c(CNCCc2ccccc2)c(C(=O)O)c(C)n1-c1ccccc1", "activity, negative = inhibition": "20.5% (inactive)"},
      {"smiles": "COc1ccc(CNC(=O)c2cc(C(=O)C3CC3)c[nH]2)cc1", "Potency": "22.4 µM (active)"},
      {"smiles": "O=C(NCCOc1cccnc1)c1ccc(OC2CCN(Cc3ccccn3)CC2)cc1", "activity, negative = inhibition": "-2.29% (inactive)"},
      {"smiles": "CN(C)CCN(C(=O)C1=COCCO1)c1nc2ccc(Cl)cc2s1", "activity, negative = inhibition": "1.38% (inactive)"},
      {"smiles": "COc1ccc2nc(Nc3nc4ccc(NC(C)=O)cc4s3)sc2c1", "Potency": "7.08 µM (active)"},
      {"smiles": "Cc1ccc(/C=N/NC(=O)C2=NNC(c3ccccc3)(c3ccccc3)C2)c(O)c1", "Potency": "1.26 µM (active)"},
      {"smiles": "O=C(Nc1ccc(N2CCOCC2)c(Cl)c1)c1ccc(S(=O)(=O)N2CCOCC2)cc1", "activity, negative = inhibition": "-8.97% (inactive)"},
      {"smiles": "O=C(c1cc(COc2ccc(F)c(F)c2)on1)N1CCOCC1", "activity, negative = inhibition": "-16% (inactive)"},
      {"smiles": "CCOC(=O)N/N=C/c1cn(Cc2ccccc2Cl)c2ccccc12", "activity, negative = inhibition": "-29.6% (inactive)"},
      {"smiles": "C/C(=N\\NC(N)=S)c1ccncc1", "activity, negative = inhibition": "-10.3% (inactive)"},
      {"smiles": "O=C(Cc1cccc2ccccc12)NNC(=O)Nc1ccc(Cl)cc1", "activity, negative = inhibition": "2.73% (inactive)"},
      {"smiles": "Cc1ccc(S(=O)(=O)c2ccc(Oc3ccccc3)cc2)cc1", "activity, negative = inhibition": "-26.4% (inactive)"},
      {"smiles": "Cc1cccc(C(=O)c2cccc(C)c2)c1", "activity, negative = inhibition": "-10.7% (inactive)"},
      {"smiles": "CC(C)C[C@@H](COc1ccccc1)N1CCN(CC(C)C)CCC1=O", "activity, negative = inhibition": "-0.104% (inactive)"},
      {"smiles": "CN(c1ccccc1)S(=O)(=O)c1ccc2[nH]c(=O)[nH]c2c1", "activity, negative = inhibition": "-15.9% (inactive)"},
      {"smiles": "C=C(C)COc1ccc(-c2ncncc2-c2ccc(OC)cc2)c(O)c1", "activity, negative = inhibition": "-13.1% (inactive)"},
      {"smiles": "S=C(NCc1ccc(Cl)cc1)NC1CCCCC1", "Potency": "7.94 µM (active)"},
      {"smiles": "COc1ccccc1NC(=O)CSc1nc2sc3c(c2c(=O)n1-c1ccccc1)CCN(C)C3", "activity, negative = inhibition": "2.43% (inactive)"}
    ]}
  ]
}
